A selection: hits, their analogues and other compounds. The true share with any hit is near 1.2%.
RGS4-Gao reg: human RGS4-Galphao interaction regulation. P09471. Multiplexed bead flow cytometry, RGS4-Galphao binding; actives lie on both sides. binding response (% of control), % at 10 µM. hit rate 0.33% among 220,000. AID 1415; in the data active means binding response below about 49% or above about 150%; inactive means in between;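 further: fluorescent Galphao activated with aluminum fluoride binding bead-coupled RGS4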
Target sequence (P09471 whole entry, looked up): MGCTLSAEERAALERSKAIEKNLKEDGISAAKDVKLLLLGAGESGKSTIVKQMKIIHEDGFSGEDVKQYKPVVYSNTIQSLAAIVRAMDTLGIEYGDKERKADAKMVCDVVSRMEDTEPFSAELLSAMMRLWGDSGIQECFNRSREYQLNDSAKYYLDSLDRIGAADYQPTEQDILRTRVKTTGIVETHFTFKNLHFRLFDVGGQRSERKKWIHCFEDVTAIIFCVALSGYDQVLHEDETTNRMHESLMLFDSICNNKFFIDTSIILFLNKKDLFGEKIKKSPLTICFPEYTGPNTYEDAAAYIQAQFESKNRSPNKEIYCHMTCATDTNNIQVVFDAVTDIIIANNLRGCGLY
Avidin bead fluor: compound fluoresces at 488/530 nm on avidin beads; compound fluorescence 488/530 nm, flow cytometry; active compounds read high; fluorescence (KMESF) at 10 µM; hit rate 0.38% among 220,000; in the data active means fluorescence above about 47
GSH bead fluor: compound fluoresces at 488/530 nm on GSH beads. hit rate 0.25% among 190,000. GSH beads flow cytometry, compound fluorescence 488/530 nm; active compounds read high. fluorescence (KMESF) at 10 µM. AID 1776; in the data active means fluorescence above about 89;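 further: glutathione beads carrying GST-tagged Bcl family fusion proteins plus one bare bead set; values are compound well signal with DMSO vehicle wells as background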
RGS7-Gao reg: modulates binding of RGS7 to human Galphao; P09471; Multiplexed bead flow cytometry; actives lie on both sides; binding response (% of control), % at 10 µM; hit rate 0.35% among 220,000; in the data active means binding response below about 49% or above about 150%; inconclusive means no clear call, values can overlap the other calls; inactive means in between;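 further: fluorescent Galphao held in activated GDP-AlF4 state binding bead-coupled RGS7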
RGS8-Gao reg: regulators of human RGS8-Galphao interaction; multiplexed bead flow cytometry, RGS8-Galphao binding; actives lie on both sides; response (percent of control binding), % at 10 µM; hit rate 0.34% among 220,000; in the data active means response below about 60% or above about 140%; inactive means in between;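 further: Galphao activated as the GDP aluminium fluoride complex binding bead-coupled RGS8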
RGS16-Gao: RGS16-Galphao interaction regulator (human); bead-based flow cytometry RGS16-Galphao binding, fluorescence; actives lie on both sides; O15492+P09471; binding response (% of control), % at 10 µM; hit rate 0.38% among 220,000; call rule not given here;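 further: Galphao activated by GDP with aluminum fluoride before binding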
An asterisk follows results filed as active; ? = inconclusive; / = no result given; [ ] = another dose, or the depositor's remark.

SMILES	RGS4-Gao reg	Avidin bead fluor	GSH bead fluor	RGS7-Gao reg	RGS8-Gao reg	RGS16-Gao
O=C(CSc1cccc(C(F)(F)F)c1)N1CCN(S(=O)(=O)c2ccccc2)CC1	95	8	265*	90	94	96
O=C(COC(=O)c1cc(S(=O)(=O)N2CCc3ccccc3C2)ccc1Cl)NCc1ccco1	94	6	4	96	96	93
CCOc1ccc(-n2c(-c3ccccc3)c[n+]3c2CCC3)cc1	96	10	20	?	100	100
CC(C)(C)n1ncc2c(=O)n(CC(=O)NCc3ccccc3)cnc21	101	24	13	102	107	111
C/C(=N\NC(=O)c1c(Br)cnn1C)c1ccc(NC(=O)c2ccc(F)cc2)cc1	89	12	19	86	92	88
Cc1ccsc1/C=N/NC(=O)CNC(=O)c1cccc([N+](=O)[O-])c1C	107	28	15	104	105	108
O=C(O)/C=C/c1cnn(-c2ccccc2)c1	102	10	14	99	102	100
FC(F)(Cl)c1nnc2ccc(Sc3ccccn3)nn12	105	12	15	106	101	103
C=CCn1c(SCC(=O)Nc2cccc3ccccc23)nnc1-c1cnccn1	99	51*	14	107	101	98
CCc1cc2cc(C)ccc2nc1SCC(=O)N1CCN(C(=O)c2ccco2)CC1	94	7	254*	95	106	125
CCCOC(=O)c1ccc(NC(=O)C2C3C=CC(O3)C2C(=O)O)cc1 (stereo not drawn)	116	4	244*	110	119	179
S=c1[nH]nc(-c2ccccc2Cl)n1CC1CCCO1 (stereo not drawn)	103	52*	30	110	101	104
COC(=O)CC1C(=O)NCCN1Cc1cn(-c2ccc(C)cc2)nc1-c1cccc(C)c1 (stereo not drawn)	101	8	8	100	100	104
COc1cc(C(=O)Nc2ccc(N(C)C)cc2)cc(OC)c1OC	99	7	6	98	100	98
CCc1c(C)sc(NC(=O)C2CCCO2)c1C#N (stereo not drawn)	66	3	139*	76	69	32
CC1CC(C)CN(C(=O)CSc2nc(N)cc(=O)[nH]2)C1 (stereo not drawn)	104	12	11	103	101	100
CCCCSc1nc2c(cnn2-c2ccccc2)c(=O)n1N	101	61*	17	129	101	102
O=c1ccc2ccc(Oc3ccc([N+](=O)[O-])cc3[N+](=O)[O-])cc2o1	98	1	6	100	111	133
COc1ccc(-c2[nH]nc3c2C(c2ccccc2OC(=O)N2CCOCC2)C(C#N)=C(N)O3)cc1 (stereo not drawn)	96	7	36	95	97	88
C=CCOc1cccc(/C=N/NC(=O)CN(c2cc(Cl)ccc2OC)S(=O)(=O)c2ccc(C)c([N+](=O)[O-])c2)c1	117	34	196*	121	98	122
COC(=O)c1sc2nc(CN3CCOCC3)nc(N3CCOCC3)c2c1C	112	9	33	106	101	111
COc1ccccc1-c1nc2ccccc2c(=O)n1NC(=O)c1cccs1	103	14	108*	100	103	98
CC12CCC(C(=Nc3ccc(N=C4C(=O)C5(C)CCC4C5(C)C)cc3)C1=O)C2(C)C	112	57*	/	?	100	97
O=C1NC2(CCCCC2)C(=O)N1Cc1cccc(C(F)(F)F)c1	99	6	11	90	101	96
NC(=O)COC(=O)/C=C/c1cccc(Br)c1	99	9	14	?	101	96
SMILES	RGS4-Gao reg	Avidin bead fluor	GSH bead fluor	RGS7-Gao reg	RGS8-Gao reg	RGS16-Gao
Cc1ccc(C(=O)COC(=O)c2ccc3c(c2)C(=O)N(c2cccc4ncccc24)C3=O)cc1	162*[activator]	23	2	101	98	134
CCCCCCc1cc2cc(-c3nnc(-c4cc(OC)c(OC)c(OC)c4)o3)c(=O)oc2cc1O	100	7	113*	99	98	98
O=c1cc(-c2ccccc2)nc(SCc2ccccc2F)[nH]1	100	11	12	96	102	106
CCSc1nnc(NC(=O)c2ccc(C)o2)s1	103	48*	17	105	105	105
CCCn1nc2cc(C(=O)NCCc3ccc(C)cc3)ccc2c1OCC	110	63*	12	107	104	114
N#Cc1ccc(NC(=O)Nc2cccc(C#N)c2)cc1	90	5	/	?	96	88
Cc1cccc(S(=O)(=O)NCCC(=O)OC(C)C(=O)NC(=O)NC2CCCCC2)c1 (stereo not drawn)	99	8	258*	99	99	101
CCOc1ccccc1C(=O)NCCC(=O)O	115	6	17	109	134	253
O=C(CCSCc1ccc(Cl)cc1)NCCc1ccccc1	103	12	11	97	97	93
CCCN(CCC)C1CC(=O)N(Cc2ccccc2)C1=O (stereo not drawn)	103	58*	19	113	103	104
CCOc1ccc2nc(SCC(=O)c3ccccc3)sc2c1	99	9	263*	102	100	97
O=c1c2ccccc2c2ccccc2c(=O)n1CC1CCCO1 (stereo not drawn)	121	4	252*	121	127	194
CCOc1ccc2[nH]c(=O)c(C(c3nnnn3Cc3ccco3)N3CCCC(C)C3)cc2c1 (stereo not drawn)	97	6	15	97	97	92
Cc1ccc(NC(=O)c2ccc3c(c2)C(=O)N(CC2CCCO2)C3=O)cc1C (stereo not drawn)	100	7	9	103	103	109
O=C(Nc1ccc2c(c1)Cc1ccccc1-2)c1cccnc1	99	9	24	103	99	103
O=C1CN(C(=O)c2ccccn2)c2ccccc2N1	106	6	229*	97	101	86
CSc1nnnn1-c1c(C)cccc1C	99	7	/	?	101	100
O=C(Nc1ccc(S(=O)(=O)N2CCCC2)cc1)N1c2ccccc2Sc2ccccc21	100	77*	24	127	98	103
CC(C)N(c1ccccc1)c1ccc(NC(=O)C2CCCO2)cc1 (stereo not drawn)	97	7	266*	99	103	95
